Activity calls are given as the source filed them. Rule as the data show it, unless noted: active = inhibition above about 80%; inactive = the rest.
Columns and labels:
[1] = LFS_MB_P medulloblastoma growth inhibition, cell-based, chromothripsis tumors, cisplatin or BGB combos (AID 1671449); conditions: LFS_MB_P medulloblastoma cells;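 also: cells exposed for 96 hours; 0% = vehicle DMSO and 100% = killing by high DMSO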
[2] = HDN33 neuroblastoma growth inhibition, cell-based, chromothripsis tumors, cisplatin or BGB combos (AID 1671450); conditions: HDN33 neuroblastoma cells, stronger effect = higher value;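 also: cells exposed to compound for four days; 0% = vehicle DMSO and 100% = cell killing by high DMSO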
[3] = ICB984 medulloblastoma cell growth inhibition, synergistic combos for chromothripsis tumors, cisplatin or BGB combos (AID 1671451; call rule not given here;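 also: cells exposed for 96 hours before readout; 0% = vehicle DMSO and 100% = killing by high DMSO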); conditions: ICB984 medulloblastoma cells, drug combinations, stronger effect = higher value
[4] = LFS_MB_1R medulloblastoma cell growth inhibition, synergistic combos for chromothripsis tumors, cisplatin or BGB combos (AID 1671452); conditions: LFS_MB_1R medulloblastoma cells, stronger effect = higher value;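 also: cells exposed for 96 hours before readout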
[5] = HTB85 osteosarcoma cell growth inhibition, synergistic combos for chromothripsis tumors, BGB or cisplatin IC20 combos (AID 1671453); conditions: HTB85 osteosarcoma cells, drug combinations, stronger effect = higher value;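 also: cells exposed for 96 hours before readout; 0% = vehicle DMSO and 100% = high DMSO killing control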
[6] = CRL2098 osteosarcoma cell growth inhibition, synergistic combos for chromothripsis tumors, BGB or cisplatin IC20 combos (AID 1671454); conditions: CRL2098 osteosarcoma cells, drug combinations, stronger effect = higher value;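 also: cells exposed for 96 h before readout; 0% = vehicle DMSO and 100% = killing by high DMSO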
[7] = HD-MB03 medulloblastoma cell growth inhibition, synergistic combos for chromothripsis tumors, BGB or cisplatin IC20 combos (AID 1671455; in the data active = inhibition above about 83%;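 also: 0% = vehicle DMSO and 100% = high DMSO as cytotoxic control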); conditions: HD-MB03 medulloblastoma cells, stronger effect = higher value
[8] = UWB1.289 ovarian carcinoma cell growth inhibition, synergistic combos for chromothripsis tumors, BGB or cisplatin combos (AID 1671456); conditions: UWB1.289 ovarian carcinoma cells, stronger effect = higher value;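 also: cells exposed to compound for four days; 0% = vehicle DMSO and 100% = killing by high DMSO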
[9] = LFS_MB_2R medulloblastoma cell growth inhibition, synergistic combos for chromothripsis tumors, cisplatin combos (AID 1671457); conditions: LFS_MB_2R medulloblastoma cells, stronger effect = higher value;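 also: cells exposed to compound for four days before readout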
[10] = MDA-MB-436 breast carcinoma cell growth inhibition, synergistic combos for chromothripsis tumors, BGB or cisplatin combos (AID 1671458; call rule not given here;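 also: cells exposed for 96 hours; 0% = vehicle DMSO and 100% = killing by high DMSO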); conditions: MDA-MB-436 breast carcinoma growth inhibition, drug combinations, stronger effect = higher value
[11] = UWB1.289_BRCA1 ovarian cancer growth, cell-based, BGB or cisplatin combinations (AID 1671459); conditions: UWB1.289 BRCA1 ovarian carcinoma, drug combinations, stronger effect = higher value
[12] = human astrocyte viability loss, single and combined drugs, cytotoxicity control for chromothriptic childhood tumor combination screen, cell-based, BGB or cisplatin IC20 combos (AID 1671460); conditions: Human astrocytes, drug combinations, stronger effect = higher value;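 also: cells exposed to compounds for 96 hours before viability readout; 0% = vehicle and 100% = killing control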
[13] = growth inhibition of BT084 medulloblastoma cells, cell-based, ICGC_MB145, cisplatin and BGB IC40 combos (AID 1671461); conditions: drug combinations, stronger effect = higher value;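 also: cells exposed to drugs for 96 hours; 0% = vehicle DMSO and 100% = high DMSO full killing control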
[14] = growth inhibition of RCMB18 medulloblastoma cells, cell-based, cisplatin and BGB IC40 combos (AID 1671462); conditions: stronger effect = higher value;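 also: cells exposed to compound for four days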
[15] = growth inhibition of CRL1545 osteosarcoma cells, cell-based, cisplatin and BGB IC20 combos (AID 1671464); conditions: stronger effect = higher value;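 also: cells exposed to compound for 96 hours before readout; 0% = vehicle DMSO and 100% = high DMSO killing control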
[16] = measured here: combination with BGB IC40, at 0.05 µM
[17] = measured here: with BGB IC20 combination, at 0.5 µM
[18] = measured here: with cisplatin IC20 combination, at 0.5 µM
[19] = measured here: combination with cisplatin, at 0.5 µM
[20] = measured here: combination with cisplatin, at 5 µM

SMILES: Cn1cnc2[nH]c(=O)[nH]c(=O)c21
- inhibition ([1]; at 0.5 µM, stronger effect = higher value): -31.2% (inactive)
- inhibition ([1]; measured here: combination with BGB IC20, at 0.005 µM): -23.8%
- inhibition ([1]; measured here: combination with BGB IC40, at 0.005 µM): -24.9%
- inhibition [1, 16]: -15.5%
- inhibition ([1]; measured here: combination with cisplatin, at 0.5 µM, stronger effect = higher value): -52.2%
- inhibition ([1]; measured here: combination with cisplatin, at 5 µM, stronger effect = higher value): -16.9%
- inhibition ([2]; BGB combo, at 5 µM): -14.9%
- inhibition ([2]; at 0.5 µM): -29.3% (inactive)
- inhibition ([2]; cisplatin combo, at 5 µM): -9.77%
- inhibition [2, 17]: -37.1%
- inhibition [2, 18]: -7.77%
- inhibition ([2]; single agent, at 5 µM): -7.59%
- inhibition ([3]; BGB IC20 combo, at 0.005 µM): -15.3%
- inhibition ([3]; BGB IC40 combo, at 0.005 µM): -28.7%
- inhibition ([3]; BGB IC40 combo, at 0.05 µM): -16.7%
- inhibition ([3]; at 0.5 µM): -24.9% (inactive)
- inhibition ([3]; cisplatin combo, at 0.05 µM): -16.7%
- inhibition ([3]; cisplatin combo, at 0.5 µM): -33.2%
- inhibition ([3]; cisplatin combo, at 5 µM): -13.6%
- inhibition ([3]; measured here: 5 uM single agent, at 5 µM): 2.87%
- inhibition ([4]; at 0.5 µM): -24.6% (inactive)
- inhibition [4, 16]: -0.159%
- inhibition [4, 19]: 11.9%
- inhibition [4, 20]: -7.74%
- inhibition ([5]; at 0.5 µM): -29.8% (inactive)
- inhibition ([5]; measured here: with BGB IC20, at 0.5 µM): -76.7%
- inhibition ([5]; measured here: with BGB IC20, at 5 µM): -27.8%
- inhibition ([5]; measured here: with cisplatin IC20, at 0.5 µM): 0.051%
- inhibition ([5]; measured here: with cisplatin IC20, at 5 µM): 18.6%
- inhibition ([5]; single agent, at 5 µM): -24.4%
- inhibition ([6]; at 0.5 µM): -69.2% (inactive)
- inhibition ([6]; measured here: combination with BGB at IC20, at 0.5 µM): -77.5%
- inhibition ([6]; measured here: combination with cisplatin at IC20, at 0.5 µM): -102%
- inhibition ([7]; at 0.5 µM): -10.2% (inactive)
- inhibition ([7]; measured here: combo with BGB at IC20, at 0.5 µM): -8.65%
- inhibition ([7]; measured here: combo with cisplatin at IC20, at 0.5 µM): -11.2%
- inhibition ([8]; at 0.5 µM): -8.42% (inactive)
- inhibition ([8]; measured here: inhibition with BGB combination, at 0.05 µM): -20.6%
- inhibition ([8]; measured here: inhibition with cisplatin combination, at 0.05 µM): -21.4%
- inhibition ([9]; at 0.5 µM): -6.27% (inactive)
- inhibition [9, 19]: -10.9%
- inhibition [9, 20]: -15.8%
- inhibition ([10]; at 0.5 µM): -15.1% (inactive)
- inhibition ([10]; measured here: BGB combination, at 0.5 µM): -7.33%
- inhibition ([10]; measured here: BGB combination, at 5 µM): -1.97%
- inhibition ([10]; measured here: cisplatin combination, at 0.5 µM): -35.1%
- inhibition ([10]; measured here: cisplatin combination, at 5 µM): -7.26%
- inhibition ([11]; BGB combination, concentration series, at 5 µM): -2.15%
- inhibition ([11]; at 0.5 µM): -8.08% (inactive)
- inhibition ([11]; cisplatin combination, concentration series, at 5 µM): 4.95%
- inhibition ([12]; at 0.5 µM): 14% (inactive)
- inhibition ([12]; measured here: combo with BGB IC20, at 0.5 µM): 17.9%
- inhibition ([12]; measured here: combo with cisplatin IC20, at 0.5 µM): 4.38%
- inhibition ([13]; at 0.5 µM): -17.3% (inactive)
- inhibition ([13]; cisplatin combination, at 0.5 µM): -7.22%
- inhibition ([13]; cisplatin combination, at 5 µM): -68.1%
- inhibition ([13]; measured here: BGB IC40 combination 0.05 uM, at 0.05 µM): -20.6%
- inhibition ([13]; single agent, at 5 µM): -30.4%
- inhibition ([14]; at 0.5 µM): -15.8% (inactive)
- inhibition ([14]; cisplatin combo, at 5 µM): -20.1%
- inhibition ([14]; measured here: BGB IC40 combination, at 0.05 µM): -17.4%
- inhibition [14, 19]: -33.2%
- inhibition ([14]; single agent, at 5 µM): -24.4%
- inhibition ([15]; at 0.5 µM): -15.4% (inactive)
- inhibition [15, 17]: 4.76%
- inhibition [15, 18]: -25.6%
- inhibition ([15]; single agent, at 0.05 µM): -33.9%
- inhibition ([15]; single agent, at 5 µM): -5.96%
